In the library only some 12% were active in any assay of this set; here they are far more common.
Sfp PPTase inh: Sfp phosphopantetheinyl transferase inhibition | Q9F4F7 | Potency, µM, hits mostly inhibitors | AID 1490 | hit rate 3.5% among 310,000 | Biochemical Sfp PPTase activity, qHTS;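 further: the enzyme is Sfp with the accession as filed and its product quenches rhodamine fluorescence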
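Sfp 15 nM + cpd, 15 min RT; start w/ rhodamine-CoA 5 uM, BHQ-2-YbbR 12.5 uM (final); 50 mM Hepes pH 7.6, 10 mM MgCl2, 0.01% NP-40, 0.01% BSA; read 525/598 nm at 0 and 30 min.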
HP1b binding inh: HP1-beta chromodomain-methylated histone interaction inhibition; P83916; AlphaScreen HP1-beta / biotin-H3K9me3 peptide binding; Potency, µM (doses to about 114 µM), actives largely listed as inhibitors; hit rate 0.56% among 390,000; further: nearly all actives have a fitted effect of over 70% in size
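AlphaScreen: HP1-beta (50 nM) preformed 30 min with biotin-H3(1-18)K9me3 peptide (50 nM) in PBS pH 7.4, 0.01% Tween-20. Compound added for 30 min at RT, then streptavidin donor/nickel chelate acceptor beads (10 ug/mL) for 30 min.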
G9a inh: G9a (human) methyltransferase inhibition | AID 504332 | Potency, µM (titrated, usually from 102 µM), hits mostly inhibitors | G9a H3K9 monomethylation, AlphaScreen, 2 h | Q96KQ7 | hit rate 8.8% among 350,000; further: nearly all actives have a fitted effect of over 75% in size
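G9a (20 nM) preincubated 15 min RT with compounds, then 500 nM biotinylated H3K9 peptide and 20 uM SAM added; 2 h RT reaction. Monomethyl-H3K9 product detected by AlphaScreen with anti-H3K9me1 antibody, streptavidin donor and anti-rabbit IgG acceptor beads.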
BAZ2B inh: inhibitors of human BAZ2B bromodomain; hit rate 4.4% among 360,000; Q9UIF8; AlphaScreen BAZ2B-H3K14Ac peptide displacement; AID 504333; Potency, µM (top dose mostly 114 µM), hits mostly inhibitors; further: nearly all actives have a fitted effect of over 60% in size
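Multi-concentration screen (max 110 uM) measuring displacement of acetylated histone H3 peptide from BAZ2B by AlphaScreen, using 50 nM protein, 50 nM peptide and 10 ug/mL streptavidin donor plus Ni-chelate acceptor beads.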
JMJD2A Tudor: inhibitors of human JMJD2A Tudor domain; AID 504339; hit rate 4.4% among 390,000; O75164; Potency, µM (top dose mostly 114 µM), actives largely listed as inhibitors; AlphaScreen JMJD2A-Tudor / H3K4me3 peptide binding; further: nearly all actives have a fitted effect of over 50% in size
Of the large screens only hits and unclear results are named; the others gave an inactive call; ! = repeats disagree. The call rests on the fitted dose curve; in most records, active means well fitted curve in the direction sought with a large enough effect; inconclusive means small, poorly fitted or top-dose-only effect, or another doubt; inactive means no such curve, though single readings can be large; an effect the other way counts as inactive or inconclusive.

O=c1c(N2CCN(c3cccc(Cl)c3)CC2)csc2ccccc12	G9a inh inconclusive, BAZ2B inh inconclusive, JMJD2A Tudor 39.8µM (no result: Sfp PPTase inh)
O=C(NNc1ccccc1F)c1sccc1Cl	none (no result: Sfp PPTase inh, G9a inh, BAZ2B inh)
COc1cccc2nc(-c3cccs3)nc(NN3C(=O)C=C(C)C3=O)c12	Sfp PPTase inh inconclusive (no result: HP1b binding inh, G9a inh, BAZ2B inh)
O=c1cc(-c2ccccc2Cl)oc2ccc([N+](=O)[O-])c(O)c12	G9a inh 50µM!, BAZ2B inh inconclusive
O=C(NCc1ccccc1Cl)c1ccc(-n2cnc3cccnc32)cc1	none (no result: Sfp PPTase inh)
COc1cc(N=Nc2cccc(S(N)(=O)=O)c2)c2ccccc2c1N	Sfp PPTase inh inconclusive, HP1b binding inh 28µM, G9a inh 13µM, BAZ2B inh 13µM, JMJD2A Tudor 13µM
O=c1oc(Nc2cccc(F)c2)nc2ccccc12	none
CC(C)(C)c1ccc(/C=C/C(=O)Nc2ccc3c(c2)OCCO3)cc1	none (no result: HP1b binding inh, BAZ2B inh, JMJD2A Tudor)
COc1ccc(-c2nc3cnc(Oc4ccccc4)nc3n(C3CC3)c2=O)cc1	none (no result: HP1b binding inh, BAZ2B inh, JMJD2A Tudor)
COc1ccccc1N1CCN(/N=C/c2cccc(O)c2)CC1	BAZ2B inh 71µM
FC(F)(F)c1cc(-c2ccco2)nc(NCc2ccccc2)n1	Sfp PPTase inh 20µM, G9a inh inconclusive
COc1ccc(-c2ccc3c(N)c(C(=O)NC(C)C)sc3n2)cc1OC	Sfp PPTase inh inconclusive
O=C(c1ccccc1)N1CCN(C(=O)c2ccccc2)CC1	G9a inh inconclusive
N#CC1=C(N)NC(=S)C(C(N)=O)C1c1ccc(Cl)cc1Cl (configuration not stated)	Sfp PPTase inh 8.9µM, G9a inh inconclusive, JMJD2A Tudor inconclusive
CSc1ccccc1C(=O)Nc1cccc(C)c1	G9a inh 45µM
O=C(O)c1cccc(S(=O)(=O)NNc2ccccc2C(F)(F)F)c1	G9a inh 1.4µM, BAZ2B inh 50µM, JMJD2A Tudor 7.9µM
CN(Cc1cccs1)c1ncnc2ccc(-c3ccc4cn(C)nc4c3)cc12	none (no result: Sfp PPTase inh, HP1b binding inh, G9a inh, BAZ2B inh)
c1ccc(-c2csc3ncn4nnnc4c23)cc1	HP1b binding inh inconclusive, JMJD2A Tudor 14µM
CCN(CCO)c1ccc(-n2c(N)c(C(=O)OC)c3nc4ccccc4nc32)cc1	G9a inh 35.5µM, BAZ2B inh inconclusive, JMJD2A Tudor 79.4µM
Cc1ccc(/C=C/C(=O)OCC(=O)NCCN2C(=O)CSC2=O)o1	Sfp PPTase inh 31.6µM, G9a inh 50.1µM
C=CCn1c(NC(=O)c2ccccc2Cl)c(C#N)c2nc3ccccc3nc21	Sfp PPTase inh 79µM
CCOCCOC(=O)c1ccc(NC(=O)c2cc3ccccc3o2)cc1	none (no result: Sfp PPTase inh, G9a inh, BAZ2B inh)
COc1cc(C2/C(=C(\O)c3ccc4c(c3)CC(C)O4)C(=O)C(=O)N2CC2CCCO2)cc(OC)c1OC (configuration not stated)	G9a inh 50µM, BAZ2B inh inconclusive
CC1CCN(CCCNC(=O)Cn2ncc3c([nH]c4ccccc43)c2=O)CC1	none
C=CCC1C=CC(OC(=O)OCC)C(COC(=O)OCC)O1 (configuration not stated)	none (no result: HP1b binding inh, G9a inh, BAZ2B inh, JMJD2A Tudor)
Cc1nnc(SCC(=O)N(C)C2CCS(=O)(=O)C2)n1Cc1ccccc1 (configuration not stated)	G9a inh inconclusive
CCN1CCN(CCCNC(=O)CCC(=O)N2CC(C)Oc3ccc(C)cc32)CC1 (configuration not stated)	none
N=C1/C(=C/c2ccc(Br)o2)C(=O)N=C2SC(CC(=O)N3CCCC3)=NN12	G9a inh inconclusive, BAZ2B inh 50µM, JMJD2A Tudor inconclusive
Cc1cc(C(=O)N/N=C/c2ccc(Br)o2)n[nH]1	none
Cc1ccc2nc(SCC(=O)c3c(N)n(C4CC4)c(=O)[nH]c3=O)[nH]c2c1	HP1b binding inh inconclusive, G9a inh 18µM (no result: Sfp PPTase inh)
CCOC(=O)C1(C)/C(=N/Nc2ccccc2Cl)C(=O)C(=O)N1c1ccccc1 (configuration not stated)	HP1b binding inh inconclusive, G9a inh 3.5µM, BAZ2B inh 50µM, JMJD2A Tudor 40µM
CSc1oc(-c2ccccc2)nc1S(=O)(=O)c1ccc(C)cc1	G9a inh 56.2µM
Cc1cccc(C(=O)NCC(c2ccc3c(c2)OCO3)N2CCN(c3ccccc3F)CC2)c1 (configuration not stated)	BAZ2B inh inconclusive (no result: Sfp PPTase inh)
CCCSc1nc2sc3c(c2c(=O)[nH]1)CCN(Cc1ccccc1)C3	G9a inh 10µM
C/C(=N\NC(=S)Nc1cccc(C)c1)c1cc2ccccc2o1	HP1b binding inh inconclusive, G9a inh 35µM, BAZ2B inh inconclusive, JMJD2A Tudor 25µM
